Experimental data as given in the OligoGym collection.
Note: reference of the scale not given here.

These sequences were tested against NKPD1 (assay: pooled miR-30 sensor sort-seq; sequence = guide strand). Settings: shRNA.
TCTCGCGGTACAACAGGTCGTC was tested, and the sensor-assay potency score (higher = more potent) was -0.615.
TACAACAGGTCGTCGCGGCTCT showed a sensor-assay potency score (higher = more potent) of -0.332.
In the case of TTGTCGGGCACGTACTCGTAGA, the sensor-assay potency score (higher = more potent) is reported as -1.44.
TTGTCGCGGAAAACGTCCCAGA gave a sensor-assay potency score (higher = more potent) of -1.15.
For AAAAGGAACTGCACGTTCCTGC, the sensor-assay potency score (higher = more potent) was -0.361.
TTGAGCGCGCTGACGGCTCGGA was tested, and the sensor-assay potency score (higher = more potent) was -0.211.
Work on AGGAACTGCAGCTTGGTGCGGC yielded a sensor-assay potency score (higher = more potent) of -1.31.
TACTCGTAGAGGCAGTCGCGCT gave a sensor-assay potency score (higher = more potent) of -1.54.

What follows are sequences tested against NLGN1 in the same assay as above. Settings: shRNA.
In the case of TTGGTATGAATGAATTTCGTGT, the sensor-assay potency score (higher = more potent) is reported as -0.285.
Sequence TATCTGAAACATTGCAACCAAC has a sensor-assay potency score (higher = more potent) of -1.43.
Work on TTGTTGTAGAGGTATACTGAGA yielded a sensor-assay potency score (higher = more potent) of -1.34.
In the case of TTGTTGTTTGGGATCATCCTGC, the sensor-assay potency score (higher = more potent) is reported as 0.229.
TAACATTATATCATAGTTGAGA showed a sensor-assay potency score (higher = more potent) of -0.468.
In the case of TGAGGTACCAACTCCAACCAGA, the sensor-assay potency score (higher = more potent) is reported as 0.0181.
In the case of TTGCTCGTTGAAAAAGTCCTTT, the sensor-assay potency score (higher = more potent) is reported as -0.525.
TAGCATTGGACTAATAGTCATT showed a sensor-assay potency score (higher = more potent) of -0.504.
In the case of TTTATTTCACACAATGACCAGT, the sensor-assay potency score (higher = more potent) is reported as 0.0352.
With TAAATTTCCAGTACCTTCCATA the sensor-assay potency score (higher = more potent) was -0.487.
TTGGTCAACAAGTTCTTTGTAA was tested, and the sensor-assay potency score (higher = more potent) was 0.00294.
